Reference: the supplement of paper PMC8371130
Counter-ions that a name gives are not always drawn.

Test system: HL-1
Assay: relative cell viability (CellTiter-Glo) vs DMSO control (% of DMSO control); higher = more viable cells
In short: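 In 384-well plates, 1000 HL-1 mouse atrial cardiomyocytes per well were plated with compounds at 40, 200, 1000 or 5000 nM in 0.01% DMSO. Hypoxia at 1% O2 for 48 h began one day later and was followed by 24 h of reoxygenation, with parallel plates held in normoxia. CellTiter-Glo luminescence gave cell viability relative to vehicle-treated control cells.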

[1] = oxygen condition: hypoxia 48 h (1% O2) + reoxygenation 24 h, 40 nM
[2] = oxygen condition: hypoxia 48 h (1% O2) + reoxygenation 24 h, 200 nM
[3] = oxygen condition: hypoxia 48 h (1% O2) + reoxygenation 24 h, 1000 nM
[4] = oxygen condition: hypoxia 48 h (1% O2) + reoxygenation 24 h, 5000 nM
[5] = oxygen condition: normoxia 72 h, 40 nM
[6] = oxygen condition: normoxia 72 h, 200 nM
[7] = oxygen condition: normoxia 72 h, 1000 nM
[8] = oxygen condition: normoxia 72 h, 5000 nM

SMILES	relative cell viability [1]	relative cell viability [2]	relative cell viability [3]	relative cell viability [4]	relative cell viability [5]	relative cell viability [6]	relative cell viability [7]	relative cell viability [8]
CC1=C(CC(=O)O)c2cc(F)ccc2/C1=C\c1ccc([S+](C)[O-])cc1 (centres undefined) [Sulindac]	104	105	106	61.2	103	101	108	113
C[N+](C)(C)CCCCCC[N+](C)(C)C [Hexamethonium bromide]	101	99.3	105	113	94.2	96.6	100	103
COCCCOc1cc(C[C@@H](C[C@H](N)[C@@H](O)C[C@H](C(=O)NCC(C)(C)C(N)=O)C(C)C)C(C)C)ccc1OC [Aliskiren hemifumarate]	94.1	97.2	92.3	107	95.9	102	101	107
CC[C@H]1OC(=O)[C@H](C)[C@@H](O[C@H]2C[C@@](C)(OC)[C@@H](O)[C@H](C)O2)[C@H](C)[C@@H](O[C@@H]2O[C@H](C)C[C@H](N(C)C)[C@H]2O)[C@](C)(O)C[C@@H](C)CN(C)[C@H](C)[C@@H](O)[C@]1(C)O [Azithromycin]	109	103	99.3	59.1	105	96.2	102	41.1
CCN(CC)CCOc1ccc(C(=C(Cl)c2ccccc2)c2ccccc2)cc1 [Clomifene citrate]	101	104	107	35.1	111	106	98.2	6.57
CNC1CCCN(c2c(F)cc3c(=O)c(C(=O)O)cn(C4CC4)c3c2OC)C1 (centres undefined) [Balofloxacin]	103	93.5	101	107	101	99.2	99.3	107
c1cnc2cc3c(cc2n1)[C@@H]1CNC[C@H]3C1 [Varenicline tartrate]	106	105	110	106	106	102	112	97.8
CCCNC(C)C(=O)Nc1ccccc1C (centres undefined) [Prilocaine]	96.7	101	105	104	92.2	92.1	92.3	97.4
Nc1nc(Cl)nc2c1ncn2[C@@H]1O[C@H](CO)[C@@H](O)[C@@H]1F [Clofarabine]	114	69.7	6.59	2.39	106	62.6	3.43	1.95
NC(=O)N1c2ccccc2C=Cc2ccccc21 [Carbamazepine]	97.1	103	105	106	103	103	95.1	109
COc1cc(Nc2c(C#N)cnc3cc(OCCCN4CCN(C)CC4)c(OC)cc23)c(Cl)cc1Cl [Bosutinib]	103	104	107	121	110	125	107	116
CCC[C@@H]1C[C@@H](C(=O)N[C@@H]([C@H]2O[C@H](SC)[C@H](O)[C@@H](O)[C@H]2O)[C@@H](C)O)N(C)C1 [Lincomycin hydrochloride]	93.1	103	103	103	99	98.3	100	97
NS(=O)(=O)c1cc2c(cc1C(F)(F)F)NC(Cc1ccccc1)NS2(=O)=O (centres undefined) [Bendroflumethiazide]	93.6	98.4	101	106	104	100	105	110
O=C(O)Cc1ccccc1Nc1c(Cl)cccc1Cl [Diclofenac]	97.6	112	103	109	100	105	105	109
COc1cc(OC)c(C(=O)CCCN2CCCC2)c(OC)c1 [Buflomedil HCl]	101	99.7	100	114	108	103	105	114
CC(=O)Nc1ccccc1 [Acetanilide]	96.5	98.9	100	111	101	94.9	98	105
C[C@]12CC[C@@H]3c4ccc(O)cc4CC[C@H]3[C@@H]1CC[C@@H]2O [Estradiol]	105	98.2	100	94	101	103	100	100
COc1ccc(-c2nc3cc(C4=NNC(=O)CC4C)ccc3[nH]2)cc1 (centres undefined) [Pimobendan]	107	108	99.1	109	109	102	114	111
C#C[C@]1(O)CC[C@H]2[C@@H]3CCC4=CC(=O)CC[C@@H]4[C@H]3CC[C@@]21C [norethindrone]	97.6	100	97	105	102	108	100	113
CCN1CCN(c2cc(-c3ccc(F)cc3)c3c(n2)CCCCCC3)CC1 [Blonanserin]	101	99.5	91.2	49.4	103	93.3	93.5	51.2
COC(=O)C1=C(C)NC(C)=C(C(=O)OCCN(C)Cc2ccccc2)C1c1cccc([N+](=O)[O-])c1 (centres undefined) [Nicardipine HCl]	107	111	112	114	107	106	105	122
CC(C)CC(N)=O [Isovaleramide]	96.1	91.3	96.4	112	96.3	90.2	87.8	104

SMILES	relative cell viability [1]	relative cell viability [2]	relative cell viability [3]	relative cell viability [4]	relative cell viability [5]	relative cell viability [6]	relative cell viability [7]	relative cell viability [8]
NC(=O)NO [Hydroxyurea]	101	109	109	108	108	103	109	110
CCCCOc1cc(C(=O)OCCN(CC)CC)ccc1N [Oxybuprocaine HCl]	106	106	108	108	103	102	113	112
Nc1cc(C(Cl)=C(Cl)Cl)c(S(N)(=O)=O)cc1S(N)(=O)=O [Clorsulon]	109	105	107	113	110	115	116	110
Cl.N=C(N)NCCC[C@H](N)C(=O)O [L-Arginine HCl]	97.5	104	104	118	100	104	108	107
O=C1N=C(O)NC1(c1ccccc1)c1ccccc1 [Phenytoin sodium]	96.1	96.2	95.6	111	94.5	101	101	107
CN1CC(=O)NC1=N [Creatinine]	105	104	106	114	102	97.3	100	108
C#CCN[C@@H]1CCc2ccccc21 [Rasagiline mesylate]	94.8	96.7	98.2	102	93.3	92.9	99.4	108
CCOC(=O)[C@H](CCc1ccccc1)N[C@@H](C)C(=O)N1[C@H](C(=O)O)C[C@@H]2CCC[C@@H]21 [Ramipril]	100	115	113	123	112	105	117	116
CC(=O)OCC[N+](C)(C)C [Acetylcholine chloride]	93.2	99.1	101	106	91.7	101	104	106
O=C(O)Cc1ccccc1Nc1c(Cl)cccc1Cl [Diclofenac Diethylamine]	103	107	105	113	110	115	120	113
COC(=O)C1=C(C)NC(C)=C(C(=O)OCCN2CCN(C(c3ccccc3)c3ccccc3)CC2)C1c1cccc([N+](=O)[O-])c1 (centres undefined) [Manidipine]	103	103	99.6	105	102	99.2	103	103
Nc1ncn([C@H]2C[C@H](O)[C@@H](CO)O2)c(=O)n1 [Decitabine]	103	104	94.1	65.4	101	104	91.2	58.2
CCCN[C@H]1CCc2nc(N)sc2C1 [Pramipexole]	103	103	101	108	98.2	98.9	107	108
CO[C@@H]1[C@@H](OC(N)=O)[C@@H](O)[C@H](Oc2ccc3c(O)c(NC(=O)c4ccc(O)c(CC=C(C)C)c4)c(=O)oc3c2C)OC1(C)C [Novobiocin sodium]	100	102	102	110	97.1	99.2	101	113
CCCCC[C@H](O)/C=C/[C@H]1[C@H](O)CC(=O)[C@@H]1CCCCCCC(=O)O [Alprostadil]	104	106	107	107	108	102	111	101
O=P(O)(O)C(O)(Cc1cccnc1)P(=O)(O)O [Risedronic acid]	94	101	96.4	71.4	99	108	105	107
CN(C)C/C=C/C(=O)Nc1cc2c(Nc3ccc(F)c(Cl)c3)ncnc2cc1O[C@H]1CCOC1 [Afatinib]	102	107	85.9	64.7	102	102	72.5	17.6
C#C[C@]1(O)CC[C@H]2[C@@H]3CCC4=CC(=O)CC[C@@H]4[C@H]3CC[C@@]21CC [Levonorgestrel]	110	115	104	112	107	104	111	111
CCCCNC(=O)NS(=O)(=O)c1ccc(C)cc1 [Tolbutamide]	99	99.7	101	113	103	102	102	110
CS(=O)(=O)OCCCCOS(C)(=O)=O [Busulfan]	108	102	103	107	104	103	97.4	120
CC[C@H]1OC(=O)[C@H](C)[C@@H](O[C@H]2C[C@@](C)(OC)[C@@H](O)[C@H](C)O2)[C@H](C)[C@@H](O[C@@H]2O[C@H](C)C[C@H](N(C)C)[C@H]2O)[C@](C)(OC)C[C@@H](C)C(=O)[C@H](C)[C@@H](O)[C@]1(C)O [Clarithromycin]	101	101	105	105	100	100	107	108
